# Assay results as given in article PMC8384837, “Expanding the binding specificity for RNA recognition by a PUF domain”.
# Molecular target: PUM1 PUF domain R5-RRA (Homo sapiens, UniProt Q14671 828-1176, C1007R;Q1011A)
# Experiment: yeast three-hybrid, YBZ-1, SC-Leu-His + 0.5 mM 3-AT, 4 days
# Details: tags: N-Gal4 AD-HA kept; label: inside an RPR1-promoter hybrid RNA with tandem MS2 sites; ssRNA
# In short: (§1)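 Matching RNA elements and Pumilio-1 PUF domain libraries, randomized at the three base-contacting residues of every repeat, were co-expressed from a centromeric plasmid in strain YBZ-1 (LexA–MS2 coat fusion, HIS3 reporter). The repeat regions were PCR-amplified and Illumina-sequenced from cells grown four days on SC-Leu (input) or SC-Leu-His + 0.5 mM 3-AT (selection). The interaction score is the log change in variant frequency from input to selection. It is computed in log2, with a pseudocount of 1 for absent variants.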
row,Sequence,binding signal
1,GGCUAGAACUAGUGGAUCCCCCGGCGCCCGGCGGCUCGAGCCCGGGUAAGUGUGAAUAGUCUGCAUGCCGCCGGGCGCCAUGCCUGCAGGUCGACUCUAGAAAACAUG,1.09 log2 enrichment (interaction score)
2,GGCUAGAACUAGUGGAUCCCCCGGCGCCCGGCGGCUCGAGCCCGGGUAAGUGUCAAUAGUCUGCAUGCCGCCGGGCGCCAUGCCUGCAGGUCGACUCUAGAAAACAUG,4.67 log2 enrichment (interaction score)
3,GGCUAGAACUAGUGGAUCCCCCGGCGCCCGGCGGCUCGAGCCCGGGUAAGUGUAAAUAGUCUGCAUGCCGCCGGGCGCCAUGCCUGCAGGUCGACUCUAGAAAACAUG,1.06 log2 enrichment (interaction score)

# Molecular target: PUM1 PUF domain R5-LFS (Homo sapiens, UniProt Q14671 828-1176, C1007L;R1008F;Q1011S)
# Experiment: as above
# Details: tags: N-Gal4 AD-HA kept; label: inside an RPR1-promoter hybrid RNA with tandem MS2 sites; ssRNA
# In short: as §1
row,Sequence,binding signal
1,GGCUAGAACUAGUGGAUCCCCCGGCGCCCGGCGGCUCGAGCCCGGGUAAGUGUGAAUAGUCUGCAUGCCGCCGGGCGCCAUGCCUGCAGGUCGACUCUAGAAAACAUG,1.48 log2 enrichment (interaction score)
2,GGCUAGAACUAGUGGAUCCCCCGGCGCCCGGCGGCUCGAGCCCGGGUAAGUGUUAAUAGUCUGCAUGCCGCCGGGCGCCAUGCCUGCAGGUCGACUCUAGAAAACAUG,1.78 log2 enrichment (interaction score)
3,GGCUAGAACUAGUGGAUCCCCCGGCGCCCGGCGGCUCGAGCCCGGGUAAGUGUAAAUAGUCUGCAUGCCGCCGGGCGCCAUGCCUGCAGGUCGACUCUAGAAAACAUG,2.29 log2 enrichment (interaction score)
